The values below come from PubChem BioAssay.

The source made the active and inactive calls.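 How the source made its calls, unless noted: active means inhibition above 20% together with a positive visual image hit; inconclusive means visual image hit but inhibition not above 20%; inactive means no visual image hit.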

A short description of experiment [1]: inhibitors of TNFa-induced NFkB p65 translocation, primary screen, imaging, HUVEC, MLSMR starter and 10KST1 sets (AID 438).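 Further: compound added about 3h40 before a 20 min TNFalpha stimulation.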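 On inhibition: signal is the nuclear over cytoplasmic p65 intensity ratio per well.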 The conditions noted are these: HUVEC TNFa-induced p65 nuclear translocation; cell count: measured here: nuclei count (cytotoxicity indicator), at 2.08 µM; inhibition: at 2 µM, stronger effect = higher value, 0% TNFa-plus-vehicle, 100% no-TNFa wells.

Experiment [2] is described as follows: reduction of polyQ htt aggregates in cells – imaging, exon1htt(103Q)mCFP cells, high-content imaging, primary screen (AID 483;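 active means visual image review flags a hit and inhibition of aggregation exceeds 20%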;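 further: compound exposure lasted 3 days before fixation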;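 on nuclei count: percent of the per-plate median nuclei count of sample wells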). The settings on record: exon1htt(103Q)mCFP cell line, aggregate imaging, at 2 µM; inhibition of aggregation: stronger effect = higher value; nuclei count: measured here: cell count, toxicity.
Experiment [3] can be described thus: endothelial E-selectin expression blockers – imaging, HUVEC, immunofluorescence, MLSMR starter and 10KST1 sets, primary screen (AID 487;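 active means visually confirmed hit in the image check and inhibition above 20%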;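 on inhibition: signal is fraction of cell area covered by stained E-selectin grains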;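 on nuclei count: 100% = median nuclei count of all wells on the same plate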). The settings on record: HUVEC TNFalpha-induced E-selectin immunofluorescence imaging, at 2 µM; inhibition: stronger effect = higher value; nuclei count: measured here: cell number, toxicity.
For experiment [4], the target named is Voltage-gated potassium channel subunit beta-2 (Rattus norvegicus) (UniProt P62483). Description: inhibitors of rat Kvbeta2 reductase activity – biochemical, NADPH fluorescence, primary screen (AID 622;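 active means fluorescence slope higher than the sample average by over 3 SD, cut at about -0.22 in these data, passing the limit was not always enough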;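 further: slope of raw intensity against log time taken from 70 to 1610 s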). The settings on record: recombinant KvBeta, 4-cyanobenzaldehyde reduction, at 10 µM, stronger effect = higher value.
Chain of Voltage-gated potassium channel subunit beta-2 (Rattus norvegicus) (P62483 whole entry, looked up): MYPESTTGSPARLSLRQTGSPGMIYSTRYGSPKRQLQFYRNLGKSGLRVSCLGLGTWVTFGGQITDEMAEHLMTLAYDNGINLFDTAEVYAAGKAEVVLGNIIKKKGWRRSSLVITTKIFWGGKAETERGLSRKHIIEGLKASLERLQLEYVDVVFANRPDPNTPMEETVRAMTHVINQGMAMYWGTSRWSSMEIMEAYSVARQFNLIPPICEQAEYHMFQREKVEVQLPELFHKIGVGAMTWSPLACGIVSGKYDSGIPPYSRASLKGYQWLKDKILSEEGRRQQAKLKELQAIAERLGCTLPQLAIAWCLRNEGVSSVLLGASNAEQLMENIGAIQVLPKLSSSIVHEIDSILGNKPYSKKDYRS
The target is the same in experiment [5]. Put plainly: enhancers of rat Kvbeta2 NADPH turnover – biochemical, NADPH fluorescence, primary screen (AID 623;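 active means NADPH fluorescence slope more negative than the mean of all samples by about 3 SD, 99.7% confidence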;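 further: fluorescence intensity change per second fitted from 20 to 320 s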). The settings on record: Recombinant KvBeta, NADPH fluorescence decrease slope, 10 min; at 10 µM; stronger effect = lower value.
For experiment [6], the target named is Alpha-2C adrenergic receptor (Homo sapiens) (UniProt P18825). Description: compounds altering alpha2C-coupled GIRK flux – cell-based, HEK293 alpha2C/GIRK1/2, thallium flux, primary screen (AID 624;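 active means fluorescence slope after compound addition differing from the mean of all screened samples at 99.7% confidence, in either direction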;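 further: slope of fluorescence ratio to pre-addition baseline per second over 15 to 24 s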). The conditions noted are these: thallium flux BTC fluorescence, at 10 µM, actives lie on both sides.
Chain of Alpha-2C adrenergic receptor (Homo sapiens) (P18825 whole entry, looked up): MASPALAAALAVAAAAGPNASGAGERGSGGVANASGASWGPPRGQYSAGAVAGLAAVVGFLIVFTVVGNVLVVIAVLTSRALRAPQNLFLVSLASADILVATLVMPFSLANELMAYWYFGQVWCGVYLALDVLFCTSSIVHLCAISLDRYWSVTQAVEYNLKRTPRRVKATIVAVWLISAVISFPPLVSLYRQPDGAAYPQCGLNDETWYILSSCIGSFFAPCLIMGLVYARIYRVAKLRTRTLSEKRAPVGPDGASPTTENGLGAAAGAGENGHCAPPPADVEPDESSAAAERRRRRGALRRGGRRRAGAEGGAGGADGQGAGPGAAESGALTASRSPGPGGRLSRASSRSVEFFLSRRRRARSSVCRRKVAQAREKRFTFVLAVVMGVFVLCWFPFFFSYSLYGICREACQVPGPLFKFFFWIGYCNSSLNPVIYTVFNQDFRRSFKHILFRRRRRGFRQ
Experiment [7] is described as follows: blockers of RIG-like receptor reporter activation – cell-based, Sendai virus stimulus, luciferase, 10K MLSCN set, TLR/RLR signaling modifier project, primary screen (AID 602276;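 active means inhibition at or above 50% at 10 µM; inactive means inhibition below 50%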;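 further: firefly luciferase from ISG56 promoter only with Renilla not read in this screen; 0% = Sendai virus plus DMSO and 100% = medium plus DMSO without virus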). The settings on record: HEK293 RL24 IRF3 luciferase reporter, at 10 µM, stronger effect = higher value. In general terms: In a reporter assay the amount or activity of a reporter protein is the signal.

Experiment [8] in a line: TLR3 IRF3 reporter activation blockers – cell-based, poly I:C stimulus, luciferase, 10K MLSCN set, primary screen (AID 602277;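 active means inhibition of the reporter signal at or above 50%; inactive means inhibition below 50%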). The conditions noted are these: HEK293-TLR3 RL24 IRF3 luciferase reporter, at 10 µM, stronger effect = higher value.

With `Cc1cccc(Cc2nnc(NC(=O)c3cccc(S(=O)(=O)N4CCOCC4)c3)s2)c1`, in experiment [1], the cell count amounted to 424. Moreover, the inhibition (in general, the relative decrease from the control value, in per cent) in experiment [1] was -5.5% (inactive); in experiment [3], 0.9% (inactive); in experiment [7], 14.3% (inactive); in experiment [8] it was 30.6% (inactive). In addition, in experiment [2], the inhibition of aggregation was -0.5% (inactive). In addition, the nuclei count was 106% in experiment [2] and 126% in experiment [3]. For the same molecule, the fluorescence slope in experiment [4] is -0.422 (inactive). Also, the NADPH fluorescence slope in experiment [5] was -7.5e-06 (inactive). Also, the slope in experiment [6] was 0.00421 (inactive).

As to `COC(=O)C1=C(C)NC2=C(C(=O)CCC2)C1c1coc2ccccc2c1=O` (centres undefined), the cell count in experiment [1] worked out at 322. For the same molecule, the inhibition is -2.1% (inactive) in experiment [1], -47.5% (inactive) in experiment [3], 16.4% (inactive) in experiment [7] and 48.4% (inactive) in experiment [8]. Further, the inhibition of aggregation in experiment [2] is 14.4% (inactive). The nuclei count is 98.3% in experiment [2] and 111% in experiment [3]. Also, the fluorescence slope in experiment [4] is -0.244 (inactive). The NADPH fluorescence slope in experiment [5] was 7.1e-06 (inactive). For the same molecule, the slope in experiment [6] is 0.00668 (inactive).

Turning to `CCCCN=CC1=C(O)C(C(=O)OC)C(C)(C)CC1=O` (centres undefined), in experiment [1], the cell count came out at 390. Further, the inhibition in experiment [1] is -4.3% (inactive); in experiment [3], -21.7% (inactive); in experiment [7] it was -0.949% (inactive); in experiment [8] it was -9.49% (inactive). In experiment [2], the inhibition of aggregation was 10.6% (inactive). For the same molecule, the results for the nuclei count in experiment [2] and in experiment [3] were 106% and 123%, respectively. Further, the fluorescence slope in experiment [4] was -0.392 (inactive). In addition, the NADPH fluorescence slope in experiment [5] is -6.2e-07 (inactive). For the same molecule, the slope in experiment [6] is 0.0055 (inactive).

Turning to `C=CCNC(=O)c1cc(-c2ccccc2O)on1`, in experiment [1], the cell count was found to be 856. Also, the inhibition in experiment [1] was -0.5% (inactive); in experiment [3], -63.2% (inactive); in experiment [7], -22.6% (inactive); in experiment [8], -96.4% (inactive). Moreover, the inhibition of aggregation in experiment [2] was -0.2% (inactive). Besides, the nuclei count in experiment [2] is 109%; in experiment [3], 113%. The fluorescence slope in experiment [4] was -0.588 (inactive). Further, in experiment [5], the NADPH fluorescence slope is -1.8e-05 (inactive). The slope in experiment [6] is 0.0069 (inactive).

For `COc1ccc(N=c2scc(-c3ccc(S(=O)(=O)N4CCOCC4)cc3)n2CCCO)cc1`, the cell count in experiment [1] is 974. Further, the inhibition is -6.1% (inactive) in experiment [1], -218% (inactive) in experiment [3], 41.4% (inactive) in experiment [7] and -19.4% (inactive) in experiment [8]. In experiment [2], the inhibition of aggregation was 23% (inactive). Also, the nuclei count worked out at 99.9% in experiment [2] and 136% in experiment [3]. In addition, the fluorescence slope in experiment [4] was -0.319 (inactive). Also, the NADPH fluorescence slope in experiment [5] is -2.9e-05 (inactive). In addition, the slope in experiment [6] was 0.00558 (inactive).

For `N#CC1=C(N)SC(N)=C(C#N)C1c1ccc(C(F)(F)F)cc1`, the cell count in experiment [1] is 520. Further, the inhibition in experiment [1] was -1.5% (inactive); in experiment [3] it was -69.1% (inactive); in experiment [7], -1.4% (inactive); in experiment [8], -49.4% (inactive). Besides, the inhibition of aggregation in experiment [2] was -11.9% (inactive). The nuclei count in experiment [2] is 114%; in experiment [3], 187%. Also, the fluorescence slope in experiment [4] was -0.472 (inactive). Also, the NADPH fluorescence slope in experiment [5] is 2.9e-05 (inactive). For the same molecule, the slope in experiment [6] was 0.00688 (inactive).

As for `COc1ccccc1OCC(=O)Nc1cccc(-c2nc3ccccc3o2)c1`, in experiment [1], the cell count came out at 468. The inhibition in experiment [1] is 0% (inactive); in experiment [3] it was -65.1% (inactive); in experiment [7], -0.911% (inactive); in experiment [8], -2.39% (inactive). Besides, in experiment [2], the inhibition of aggregation is 1% (inactive). Besides, the nuclei count was 61.8% in experiment [2] and 110% in experiment [3]. For the same molecule, the fluorescence slope in experiment [4] is -0.374 (inactive). Also, in experiment [5], the NADPH fluorescence slope was -1.4e-06 (inactive). Further, the slope in experiment [6] is 0.00387 (inactive).

As to `COc1ccc(C(=O)Nc2ccc(C)cn2)c(OC)c1`, the cell count in experiment [1] is 283. The inhibition is 14.7% (inactive) in experiment [1], -3.2% (inactive) in experiment [3], -3.57% (inactive) in experiment [7] and 53.3% (active) in experiment [8]. Besides, in experiment [2], the inhibition of aggregation is -14.1% (inactive). The values for the nuclei count in experiment [2] and in experiment [3] were 79% and 101%, respectively. In addition, in experiment [4], the fluorescence slope was -0.469 (inactive). Moreover, the NADPH fluorescence slope in experiment [5] was -3.9e-05 (inactive). In addition, the slope in experiment [6] is 0.00731 (inactive).

In the case of `COc1ccccc1NC(=O)c1ccc(COc2ccccc2OC)o1`, the cell count in experiment [1] was 596. The inhibition in experiment [1] was -15.7% (inactive); in experiment [3] it was -77.6% (inactive); in experiment [7], 12.4% (inactive); in experiment [8] it was 4.47% (inactive). In experiment [2], the inhibition of aggregation is -20% (inactive). The nuclei count was found to be 132% in experiment [2] and 107% in experiment [3]. Also, in experiment [4], the fluorescence slope was -0.605 (inactive). The NADPH fluorescence slope in experiment [5] was 2.4e-05 (inactive). In addition, in experiment [6], the slope is 0.00349 (inactive).

For `COC(=O)CN1C(=O)C(O)(CC(=O)c2ccc(Cl)cc2)c2ccccc21` (centres undefined), the cell count in experiment [1] stood at 605. Moreover, the inhibition in experiment [1] is -0.8% (inactive); in experiment [3], -40.7% (inactive); in experiment [7], 17.2% (inactive); in experiment [8] it was 36% (inactive). In addition, the inhibition of aggregation in experiment [2] is -5.5% (inactive). Further, the nuclei count in experiment [2] came to 110%; in experiment [3], 102%. Moreover, the fluorescence slope in experiment [4] was -0.372 (inactive). In addition, the NADPH fluorescence slope in experiment [5] was 2.5e-05 (inactive). Further, the slope in experiment [6] was 0.00594 (inactive).

With `Cc1cnc(C(=O)Nc2nnc(C(C)C)s2)cn1`, in experiment [1], the cell count turned out to be 569. Further, the inhibition was -8.8% (inactive) in experiment [1], -28.6% (inactive) in experiment [3], -25.1% (inactive) in experiment [7] and -89.5% (inactive) in experiment [8]. For the same molecule, the inhibition of aggregation in experiment [2] was 10.8% (inactive). The results for the nuclei count in experiment [2] and in experiment [3] were 107% and 118%, respectively. Besides, the fluorescence slope in experiment [4] is -0.5 (inactive). Moreover, the NADPH fluorescence slope in experiment [5] was -3.3e-05 (inactive). Also, in experiment [6], the slope is 0.00641 (inactive).

For `Cc1cc(C)c(C#N)c(SCc2ccc(C#N)cc2)n1`, the cell count in experiment [1] was 609. For the same molecule, the inhibition in experiment [1] is -7.7% (inactive); in experiment [3] it was 40.3% (inactive); in experiment [7], 5.07% (inactive); in experiment [8], -3.75% (inactive). Also, the inhibition of aggregation in experiment [2] was -4.1% (inactive). Moreover, the values for the nuclei count in experiment [2] and in experiment [3] were 52% and 104%, respectively. Moreover, the fluorescence slope in experiment [4] is -0.435 (inactive). Further, the NADPH fluorescence slope in experiment [5] was -5.8e-05 (inactive). Moreover, the slope in experiment [6] is 0.00656 (inactive).

With `Cc1cc(C)nc(SCC(=O)Nc2ccc(S(=O)(=O)Nc3nccs3)cc2)n1`, the cell count in experiment [1] was 312. Moreover, the inhibition in experiment [1] was 9% (inactive); in experiment [3], -21.2% (inactive); in experiment [7], 10% (inactive); in experiment [8], 32.8% (inactive). Further, the inhibition of aggregation in experiment [2] is 5.3% (inactive). Moreover, the nuclei count is 97.6% in experiment [2] and 116% in experiment [3]. In addition, in experiment [4], the fluorescence slope was -0.383 (inactive). Also, the NADPH fluorescence slope in experiment [5] is -5.8e-05 (inactive). Also, the slope in experiment [6] is 0.00544 (inactive).

As for `CN(C)c1nc(N)nc(-c2nc3ccccc3s2)n1`, the cell count in experiment [1] was 824. Besides, the inhibition in experiment [1] was -2.1% (inactive); in experiment [3] it was -96.9% (inactive); in experiment [7], -26% (inactive); in experiment [8], -41.6% (inactive). For the same molecule, in experiment [2], the inhibition of aggregation was -13.6% (inactive). For the same molecule, the values for the nuclei count in experiment [2] and in experiment [3] were 97.7% and 122%, respectively. The fluorescence slope in experiment [4] was -0.489 (inactive). Moreover, in experiment [5], the NADPH fluorescence slope was -2.4e-05 (inactive). Besides, the slope in experiment [6] is 0.00639 (inactive).
